Experimental data published in paper PMC5836133, “The intracellular immune receptor Rx1 regulates the DNA-binding activity of a Golden2-like transcription factor”.
Over roughly 16,000 sequences, “e-score” has its median near -0.044; the highest 2% begin near 0.38. For the sample, the highest values were picked, then their nearest neighbours and some sequences at random.

Target: T1, GST-NbGlk1(82-244) (Nicotiana benthamiana)
T1 chain: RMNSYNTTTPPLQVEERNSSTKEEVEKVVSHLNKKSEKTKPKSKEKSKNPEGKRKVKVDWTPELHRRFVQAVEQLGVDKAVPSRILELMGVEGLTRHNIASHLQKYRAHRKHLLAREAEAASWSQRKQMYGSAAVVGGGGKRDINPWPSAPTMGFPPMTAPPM
Assay: protein-binding microarray; NbGlk1 is a Golden2-like transcription factor of Nicotiana benthamiana; high values mean tight binding
Conditions: protein: recombinant; tags: GST (pTH6838); dsDNA, one strand shown

| Sequence | binding signal [E-score] |
| --- | --- |
| CAATCTCC | 0.349 ± 0.0541 |
| ATATACGA | 0.236 ± 0.0113 |
| AATCAAAG | 0.221 ± 0.0254 |
| AATCTCTG | 0.3738 ± 0.00333 |
| AATCAGAA | 0.333 ± 0.0384 |
| ATATAAGA | 0.21 ± 0.0738 |
| ACAAAATA | 0.293 ± 0.102 |
| AAGCGAAT | 0.291 ± 0.0479 |
| CAAATCGC | 0.32 ± 0.038 |
| ACACAAAT | 0.204 ± 0.00827 |
| ATTATATA | 0.215 ± 0.115 |
| ATACGAAT | 0.352 ± 0.0554 |
| ATTATCTA | 0.201 ± 0.0162 |
| ATATTGTG | 0.235 ± 0.0938 |
| AATCCGCC | 0.372 ± 0.0634 |
| ATCTCAAT | 0.245 ± 0.0732 |
| ATCTTCAA | 0.303 ± 0.0183 |
| ATCGCAGA | 0.23 ± 0.0112 |
| AAATCCGA | 0.427 ± 0.0109 |
| AATCCATA | 0.3787 ± 0.000904 |
| AATAAAAT | 0.285 ± 0.0273 |
| AGATTCCA | 0.433 ± 0.0111 |

| Sequence | binding signal [E-score] |
| --- | --- |
| ATCTCCTC | 0.296 ± 0.0162 |
| AATTTTAG | 0.222 ± 0.0121 |
| CAAATCCC | 0.315 ± 0.0145 |
| AGATTCGC | 0.482 ± 0.00816 |
| ATATAAAA | 0.212 ± 0.0169 |
| ATTTTTAG | 0.235 ± 0.0033 |
| AATAAGAT | 0.3 ± 0.0136 |
| ATTACGTA | 0.354 ± 0.0309 |
| ATCCGAGA | 0.308 ± 0.0203 |
| ATCTTCCG | 0.316 ± 0.0643 |
| ATATATAT | 0.244 ± 0.0459 |
| AGATATGC | 0.415 ± 0.012 |
| AGATTACG | 0.484 ± 0.00516 |
| AGCGCGAT | 0.325 ± 0.0563 |
| ATATCTGA | 0.399 ± 0.00857 |
| ATTGCAGA | 0.253 ± 0.0406 |
| AAAAGATC | 0.301 ± 0.0113 |
| ATTCTTGA | 0.221 ± 0.0445 |
| AGAATCTA | 0.48 ± 0.00879 |
| ATTCGGTA | 0.241 ± 0.0544 |
| AGAGATTG | 0.325 ± 0.048 |
| AATCCTGG | 0.3628 ± 0.00311 |

| Sequence | binding signal [E-score] |
| --- | --- |
| AACGTAAT | 0.361 ± 0.0152 |
| ATTATGGA | 0.277 ± 0.0309 |
| ATCTCGAC | 0.34 ± 0.0977 |
| ATTCTCAA | 0.329 ± 0.0151 |
| ATTTGTAA | 0.266 ± 0.0497 |
| AAAATTTC | 0.276 ± 0.00552 |
| AATCCACC | 0.382 ± 0.0151 |
| ATCTGCTG | 0.291 ± 0.0162 |
| AATATTCT | 0.313 ± 0.0605 |
| AATGATTC | 0.22 ± 0.0193 |
| AAATACGG | 0.207 ± 0.0643 |
| ATATCGTC | 0.328 ± 0.0135 |
| AGATCGCC | 0.353 ± 0.0264 |
| ACAATATC | 0.3871 ± 0.00293 |
| ATAAATCC | 0.244 ± 0.0187 |
| AAATACGT | 0.267 ± 0.0537 |
| AAGTATCT | 0.249 ± 0.0273 |
| AAATTCGA | 0.219 ± 0.058 |
| CAGATACC | 0.318 ± 0.0659 |
| AAATCTTC | 0.446 ± 0.0208 |
| ATACAGAT | 0.232 ± 0.0349 |
| ATCAGTAA | 0.214 ± 0.0917 |

| Sequence | binding signal [E-score] |
| --- | --- |
| CAAATATC | 0.375 ± 0.0172 |
| ACGGTATC | 0.297 ± 0.0236 |
| AATATCGT | 0.322 ± 0.0372 |
| AATATCGA | 0.326 ± 0.0506 |
| AGATTGTG | 0.421 ± 0.0279 |
| ATTATCCC | 0.261 ± 0.0646 |
| ATTCCCAG | 0.291 ± 0.0505 |
| AGAATTTG | 0.293 ± 0.0716 |
| CAGAATCG | 0.33 ± 0.0217 |
| AATCGCGA | 0.376 ± 0.0188 |
| ATATTGGA | 0.241 ± 0.0475 |
| ATATTAGA | 0.212 ± 0.0145 |
| AGATTGTC | 0.3936 ± 0.00333 |
| AATCATAC | 0.263 ± 0.039 |
| ATATCGAC | 0.32 ± 0.00903 |
| AGATCGCG | 0.464 ± 0.00467 |
| AGCAATCC | 0.412 ± 0.0143 |
| AGATACGG | 0.372 ± 0.019 |
| ATATCTGC | 0.438 ± 0.0129 |
| AAATTTTC | 0.273 ± 0.00676 |
| ATATCCTG | 0.373 ± 0.0434 |
| ATTCGAAA | 0.208 ± 0.0296 |

| Sequence | binding signal [E-score] |
| --- | --- |
| ATAATCCC | 0.212 ± 0.0485 |
| AATCCAGG | 0.415 ± 0.00511 |
| AAAATCCG | 0.446 ± 0.00893 |
| ATAAAGAT | 0.279 ± 0.0792 |
| CAATCAGC | 0.22 ± 0.0614 |
| AGATCCGC | 0.34 ± 0.0528 |
| ATCTTAAT | 0.321 ± 0.00718 |
| AATACGAA | 0.205 ± 0.0658 |
| AGATTTAT | 0.261 ± 0.0998 |
| AAGTAGAT | 0.216 ± 0.0697 |
| AATTTTGG | 0.25 ± 0.0182 |
| ATTTCAGA | 0.265 ± 0.0287 |
| ATGATTGC | 0.33 ± 0.019 |
| ATGATCGC | 0.232 ± 0.0162 |
| ATATTGAA | 0.203 ± 0.00588 |
| AATGCGAT | 0.246 ± 0.145 |
| AATCCTAT | 0.376 ± 0.0141 |
| ACAAATCT | 0.374 ± 0.0338 |
| ATTTCATG | 0.332 ± 0.0188 |
| ACAATCAG | 0.237 ± 0.0723 |
| AATTTATA | 0.264 ± 0.104 |
| AAATCCAC | 0.43 ± 0.0323 |

| Sequence | binding signal [E-score] |
| --- | --- |
| AATCCGGA | 0.42 ± 0.0333 |
| AGACAGAT | 0.222 ± 0.0932 |
| ATCTTCTC | 0.311 ± 0.013 |
| AATCATTA | 0.201 ± 0.157 |
| ATGGATAC | 0.25 ± 0.0455 |
| AAAATCGT | 0.39 ± 0.0061 |
| ATCCGCTA | 0.353 ± 0.0323 |
| AAAATCCC | 0.41 ± 0.0189 |
| AAGATATC | 0.4749 ± 0.00348 |
| AGGAAATA | 0.239 ± 0.0792 |
| CAGATTCC | 0.473 ± 0.0158 |
| CAAATTAC | 0.275 ± 0.0131 |
| AATTCTGC | 0.204 ± 0.0116 |
| AAATCTCG | 0.4626 ± 0.00233 |
| AGAATCGA | 0.342 ± 0.0111 |
| CAATCCTC | 0.269 ± 0.0948 |
| AGGGATAT | 0.353 ± 0.00472 |
| AAAGATCT | 0.38 ± 0.023 |
| ATTTCTCC | 0.242 ± 0.0333 |
| ACCGGAAT | 0.243 ± 0.0509 |
| AATCTCAC | 0.394 ± 0.0342 |
| AGGCAATC | 0.417 ± 0.0072 |
